In the supplement of paper PMC7156485:
Counter-ions that a name gives are not always drawn. ± gives the standard deviation of the averaged measurements.
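Note: TDF denotes transformed human dermal fibroblasts of mesenchymal origin.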

These compounds were tested on HCC1569 (assay: cell number relative to DMSO (% of DMSO); higher = more cells (less growth inhibition / toxicity)). Settings: concentration: 10 µM; 24 h.
In short: (§1)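 H1.0 nuclear intensity or cell number is stated as percent of the plate control, based on the median of replicates, and HCC1569 values were smoothed for positional effects. These came from HCC1569 and TDF cells treated with compounds at 10 µM for 24 h at 37 °C in triplicate, then fixed in 3.7% formaldehyde and stained with a rabbit anti-H1.0 antibody, an AlexaFluor 647 secondary and DAPI.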
O=c1ccc2ccc(O)c(O)c2o1 [Daphnetin] was tested, and the cell number was 106. CCNC(=O)N1CCN(CCCC(c2ccc(F)cc2)c2ccc(F)cc2)CC1.Cl [Amperozide hydrochloride] gave a cell number of 94.2. With CCCCCC(O)C=CC1C(O)CC(O)C1CCCCCCC(=O)O (stereo not drawn) [Prostaglandin F1a] the cell number was 106. In the case of O=C(O)CC/C=C\C[C@H]1CO[C@@H](c2ccccc2Cl)O[C@H]1c1ccccc1O, the cell number is reported as 100. CCCCCC=CCC=CCC=CCC=CCCCC(=O)OC(COCCCCCCCCCCCCCCCC)COP(=O)([O-])OCC[N+](C)(C)C (stereo not drawn) [Arachidonyl-PAF] showed a cell number of 98. With CCC(=C(c1ccccc1)c1ccc(OCCN(C)C)cc1)c1ccccc1.O=C(O)CC(O)(CC(=O)O)C(=O)O [Tamoxifen citrate] the cell number was 85.2. Compound CC1(NCC(O)COc2cccc3[nH]ccc23)CCC(C(C)(C)NC(=O)CBr)CC1 (stereo not drawn) [Pindobind-5HT1A] has a cell number of 61.4. Work on CC12CCC(=O)C=C1CCC1C2C(O)CC2(C)C1CCC2(O)C(=O)COC(=O)CCC(=O)[O-].[Na+] (stereo not drawn) [Hydrocortisone 21-hemisuccinate sodium] yielded a cell number of 99.5. In the case of O=C(NCCNCC(O)COc1ccc(O)cc1)N1CCOCC1.O=C(O)C=CC(=O)O (stereo not drawn) [Xamoterol hemifumarate], the cell number is reported as 104. Work on Cc1[nH]c(=O)c(C#N)cc1-c1ccncc1 [Milrinone] yielded a cell number of 103 ± 3.6. CC(=O)NC(CSCC=C(C)CCC=C(C)CCC=C(C)CCC=C(C)C)C(=O)O (stereo not drawn) gave a cell number of 102. Work on Cl.Fc1ccc(C(OCCCc2cnc[nH]2)c2ccc(F)cc2)cc1 yielded a cell number of 99.8. N#CC(=Cc1ccc(O)cc1)C(N)=C(C#N)C#N was tested, and the cell number was 99. Work on O=C(c1ccc2c(c1)OCCO2)N1CCCCC1 yielded a cell number of 105. Nc1sc2c(c1C(=O)c1ccc(Cl)cc1)CCCC2 gave a cell number of 102. Compound N#Cc1c(NC(=O)c2cccc3ccccc23)sc2c1CCCC2 [JNK Inhibitor IX] has a cell number of 62.6. CCCCCC=CCC=CCCCCCCCC(N)=O [Linoleamide] showed a cell number of 99.8. Compound NC1CONC1=O [L-Cycloserine] has a cell number of 102 ± 2.4. O=S(=O)(c1cccc2cnccc12)N1CCCNCC1 showed a cell number of 107. With NC(=O)c1nnn(Cc2cc(Cl)c(C(=O)c3ccc(Cl)cc3)c(Cl)c2)c1N the cell number was 75. Compound Cl.O=c1cc(N2CCOCC2)oc2c(-c3ccccc3)cccc12 [LY-294,002 hydrochloride] has a cell number of 82. NC(N)=S [Thiourea] showed a cell number of 100. With CC1(C)SC2C(NC(=O)C(N)c3ccccc3)C(=O)N2C1C(=O)O (stereo not drawn) [Ampicillin] the cell number was 103. CCn1cc(C(=O)O)c(=O)c2cc(F)c(N3CCNCC3)nc21 [Enoxacin] was tested, and the cell number was 105. With CC(=O)Oc1ccc(C(c2ccc(OC(C)=O)cc2)c2ccccn2)cc1 [Bisacodyl] the cell number was 94.2. CC(=O)OCC1=C(C(=O)[O-])N2C(=O)C(NC(=O)Cc3cccs3)C2SC1.[Na+] (stereo not drawn) [Cephalothin sodium] was tested, and the cell number was 100. For CC(C)=CCC(O)C1=CC(=O)c2c(O)ccc(O)c2C1=O (stereo not drawn) [Shikonin], the cell number was 27. For O=C1c2c(O)cc(O)cc2O[C@H](c2cc(O)c(O)c(O)c2)[C@H]1O, the cell number was 95.8. COc1cc2c(cc1-c1c(C)noc1C)ncc1[nH]c(=O)n([C@H](C)c3ccccn3)c12 gave a cell number of 75. COc1cc(-c2oc3cc(O)cc(O)c3c(=O)c2OC2OC(CO)C(O)C(O)C2O)cc(OC)c1O (stereo not drawn) [Syringetine-3-glucoside] gave a cell number of 102. Work on O=C(O)C1CCCNC1 (racemic) yielded a cell number of 109. Compound CC(C)c1cccc(C(C)C)c1N1C(=O)c2ccc(O)cc2C1=O has a cell number of 60.4. Work on COC(=O)[C@@H](N)Cc1ccc(O)c(O)c1.Cl [L-3,4-Dihydroxyphenylalanine methyl ester hydrochloride] yielded a cell number of 102. CC1OC(OC2C(Oc3cc(O)c4c(=O)c(O)c(-c5ccc(O)cc5)oc4c3)OC(CO)C(O)C2O)C(O)C(O)C1O (stereo not drawn) [Kaempferol-7-neohesperidoside] showed a cell number of 98.8. With O=c1cc(N2CCOCC2)oc2c1ccc1ccccc12 [DNA-PK Inhibitor II] the cell number was 98.1. CC1(C(=O)O)CCC2(C)CCC3(C)C(=CC(=O)C4C5(C)CCC(O)C(C)(C)C5CCC43C)C2C1 (stereo not drawn) showed a cell number of 102. COc1cc2c(cc1OC)-c1cc(=Nc3c(C)cc(C)cc3C)n(C)c(=O)n1CC2.Cl [Trequinsin hydrochloride] showed a cell number of 96.4. CC(C)(C)NCC(O)COc1nsnc1N1CCOCC1 (stereo not drawn) [S(-)-Timolol maleate] was tested, and the cell number was 97.5. For CC(O)C1C(=O)N2C(C(=O)O)=C(SC3CNC(C(=O)N(C)C)C3)C(C)C12 (stereo not drawn) [Meropenem], the cell number was 105.

Each compound was assayed on TDF in the same assay as above. Settings: concentration: 10 µM; 24 h.
In short: as §1
With O=c1ccc2ccc(O)c(O)c2o1 [Daphnetin] the cell number was 87.6. With CCNC(=O)N1CCN(CCCC(c2ccc(F)cc2)c2ccc(F)cc2)CC1.Cl [Amperozide hydrochloride] the cell number was 95.8. CCCCCC(O)C=CC1C(O)CC(O)C1CCCCCCC(=O)O (stereo not drawn) [Prostaglandin F1a] gave a cell number of 101. O=C(O)CC/C=C\C[C@H]1CO[C@@H](c2ccccc2Cl)O[C@H]1c1ccccc1O was tested, and the cell number was 96.5. CCCCCC=CCC=CCC=CCC=CCCCC(=O)OC(COCCCCCCCCCCCCCCCC)COP(=O)([O-])OCC[N+](C)(C)C (stereo not drawn) [Arachidonyl-PAF] gave a cell number of 100. Work on CCC(=C(c1ccccc1)c1ccc(OCCN(C)C)cc1)c1ccccc1.O=C(O)CC(O)(CC(=O)O)C(=O)O [Tamoxifen citrate] yielded a cell number of 95.2. CC1(NCC(O)COc2cccc3[nH]ccc23)CCC(C(C)(C)NC(=O)CBr)CC1 (stereo not drawn) [Pindobind-5HT1A] was tested, and the cell number was 10.4. For CC12CCC(=O)C=C1CCC1C2C(O)CC2(C)C1CCC2(O)C(=O)COC(=O)CCC(=O)[O-].[Na+] (stereo not drawn) [Hydrocortisone 21-hemisuccinate sodium], the cell number was 99.5. Work on O=C(NCCNCC(O)COc1ccc(O)cc1)N1CCOCC1.O=C(O)C=CC(=O)O (stereo not drawn) [Xamoterol hemifumarate] yielded a cell number of 98.5. For Cc1[nH]c(=O)c(C#N)cc1-c1ccncc1 [Milrinone], the cell number was 108 ± 13. For CC(=O)NC(CSCC=C(C)CCC=C(C)CCC=C(C)CCC=C(C)C)C(=O)O (stereo not drawn), the cell number was 98.3. In the case of Cl.Fc1ccc(C(OCCCc2cnc[nH]2)c2ccc(F)cc2)cc1, the cell number is reported as 108. For N#CC(=Cc1ccc(O)cc1)C(N)=C(C#N)C#N, the cell number was 96.7. With O=C(c1ccc2c(c1)OCCO2)N1CCCCC1 the cell number was 92.2. Nc1sc2c(c1C(=O)c1ccc(Cl)cc1)CCCC2 gave a cell number of 96.8. Compound N#Cc1c(NC(=O)c2cccc3ccccc23)sc2c1CCCC2 [JNK Inhibitor IX] has a cell number of 9.56. For CCCCCC=CCC=CCCCCCCCC(N)=O [Linoleamide], the cell number was 94.8. NC1CONC1=O [L-Cycloserine] showed a cell number of 102 ± 2.1. Compound O=S(=O)(c1cccc2cnccc12)N1CCCNCC1 has a cell number of 102. NC(=O)c1nnn(Cc2cc(Cl)c(C(=O)c3ccc(Cl)cc3)c(Cl)c2)c1N showed a cell number of 73.8. In the case of Cl.O=c1cc(N2CCOCC2)oc2c(-c3ccccc3)cccc12 [LY-294,002 hydrochloride], the cell number is reported as 90.9. Compound NC(N)=S [Thiourea] has a cell number of 108. CC1(C)SC2C(NC(=O)C(N)c3ccccc3)C(=O)N2C1C(=O)O (stereo not drawn) [Ampicillin] gave a cell number of 109. Work on CCn1cc(C(=O)O)c(=O)c2cc(F)c(N3CCNCC3)nc21 [Enoxacin] yielded a cell number of 91.3. For CC(=O)Oc1ccc(C(c2ccc(OC(C)=O)cc2)c2ccccn2)cc1 [Bisacodyl], the cell number was 102. Compound CC(=O)OCC1=C(C(=O)[O-])N2C(=O)C(NC(=O)Cc3cccs3)C2SC1.[Na+] (stereo not drawn) [Cephalothin sodium] has a cell number of 113. For CC(C)=CCC(O)C1=CC(=O)c2c(O)ccc(O)c2C1=O (stereo not drawn) [Shikonin], the cell number was 38.8. Work on O=C1c2c(O)cc(O)cc2O[C@H](c2cc(O)c(O)c(O)c2)[C@H]1O yielded a cell number of 99.5. COc1cc2c(cc1-c1c(C)noc1C)ncc1[nH]c(=O)n([C@H](C)c3ccccn3)c12 gave a cell number of 66.3. Work on COc1cc(-c2oc3cc(O)cc(O)c3c(=O)c2OC2OC(CO)C(O)C(O)C2O)cc(OC)c1O (stereo not drawn) [Syringetine-3-glucoside] yielded a cell number of 93. O=C(O)C1CCCNC1 (racemic) was tested, and the cell number was 103. With CC(C)c1cccc(C(C)C)c1N1C(=O)c2ccc(O)cc2C1=O the cell number was 59.5. COC(=O)[C@@H](N)Cc1ccc(O)c(O)c1.Cl [L-3,4-Dihydroxyphenylalanine methyl ester hydrochloride] showed a cell number of 110. In the case of CC1OC(OC2C(Oc3cc(O)c4c(=O)c(O)c(-c5ccc(O)cc5)oc4c3)OC(CO)C(O)C2O)C(O)C(O)C1O (stereo not drawn) [Kaempferol-7-neohesperidoside], the cell number is reported as 99.4. With O=c1cc(N2CCOCC2)oc2c1ccc1ccccc12 [DNA-PK Inhibitor II] the cell number was 97.4. For CC1(C(=O)O)CCC2(C)CCC3(C)C(=CC(=O)C4C5(C)CCC(O)C(C)(C)C5CCC43C)C2C1 (stereo not drawn), the cell number was 108. COc1cc2c(cc1OC)-c1cc(=Nc3c(C)cc(C)cc3C)n(C)c(=O)n1CC2.Cl [Trequinsin hydrochloride] gave a cell number of 111. For CC(C)(C)NCC(O)COc1nsnc1N1CCOCC1 (stereo not drawn) [S(-)-Timolol maleate], the cell number was 104. CC(O)C1C(=O)N2C(C(=O)O)=C(SC3CNC(C(=O)N(C)C)C3)C(C)C12 (stereo not drawn) [Meropenem] was tested, and the cell number was 98.2.
